Test results published in PubChem BioAssay AID588832 (Broad Institute, 2011).
In all, about 8,000 compounds went through this assay and fewer than 10 were called active. Not all results are given here. A number with no mark means an inactive call. How the calls were made is not given here.

system: hedgehog, isoform A (Drosophila melanogaster); assay: Drosophila hedgehog isoform A inhibitors, primary screen, biochemical, plate reader, single concentration (AID 588832); conditions: Biochemical plate reader assay, at 30.3 µM, active compounds read high;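 further: 0% = neutral control wells and 100% = positive control wells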

Q: Which inhibition does the source give for `CCOC(=O)N1CCN(C(=O)c2ccc3c(c2)N(Cc2ccc(F)cc2)CCS3)CC1` here?
A: 3.51%

Q: `C=CCn1cc(C(=O)NCCCOC)c(=O)c2cc(S(=O)(=O)N3CCC(C)CC3)ccc21` was tested. Which inhibition did it give?
A: 25%

Q: For `CC1CCCN(S(=O)(=O)c2ccc3c(c2)C(C)(C)C(=O)N3C)C1` (stereo not given), which inhibition is on record?
A: 20%

Q: For `Cc1ccc(NC(=O)C2CCCN(S(=O)(=O)c3ccc4[nH]c(=O)ccc4c3)C2)cc1C` (stereo not given), which inhibition is on record?
A: 0%

Q: How did the inhibition turn out when `Cc1ccc(Cl)cc1N1CCN(C(=O)COc2ccc(S(=O)(=O)NC(C)C)cc2)CC1` was run?
A: 7.28%

Q: `O=C(Nc1ccc(F)cc1F)C1CCN(c2ncnc3c2sc2cccc(F)c23)CC1` was tested. Which inhibition did it give?
A: 7.02%

Q: `Cc1cnc(NC(=O)CSc2nnc(COc3c(C)cccc3C)o2)s1` was tested. Which inhibition did it give?
A: 10%

Q: How did the inhibition turn out when `Cc1cc(C)n2nc(S(=O)(=O)N(C)c3ccccc3)nc2n1` was run?
A: 6.52%

Q: Which inhibition does the source give for `COc1cc(OC)c(NS(=O)(=O)c2coc(C(N)=O)c2)cc1Cl` here?
A: 25%

Q: `COc1c(O)c(O)c2oc(-c3ccccc3)cc(=O)c2c1OC` was tested. Which inhibition did it give?
A: 6.79%

Q: Which inhibition does the source give for `CCOc1ccc(NC(=O)CSc2nc3ccccc3nc2N2CCOCC2)cc1` here?
A: 7.08%

Q: With `COc1ccc2[nH]c3c(c2c1)CCN1C(=O)N([C@@H](C)C(=O)NCc2ccc(C)cc2)C(=O)[C@]31C` as the molecule, how does the inhibition read?
A: 0%

Q: With `CCOc1ccc(NC(c2ccccn2)c2oc(CO)cc(=O)c2O)cc1` (stereo not given) as the molecule, how does the inhibition read?
A: 1.85%

Q: How did the inhibition turn out when `O=C(NCCCN1CCOCC1)c1ccccc1N1C(=O)[C@@H]2Cc3c([nH]c4ccccc34)C(c3cccc(Cl)c3)N2C1=O` (stereo not given in full) was run?
A: 0%

Q: `CCOc1ccc(CC(=O)NCc2ccc3c(c2)cc(C)n3C)cc1` was tested. Which inhibition did it give?
A: 3.85%

Q: How did the inhibition turn out when `Cc1ccc2c(c1)N(C(=O)CCC(=O)NCCCN1CCOCC1)CC(C)O2` (stereo not given) was run?
A: 7.08%

Q: For `C/C=C/c1cc(OC)c2c(c1)[C@H](C)[C@@H](c1ccc(O)c(OC)c1)O2`, which inhibition is on record?
A: 0%

Q: `Cc1nc2sc(C(c3ccccc3)N3CCN(C)CC3)c(O)n2n1` (stereo not given) was tested. Which inhibition did it give?
A: 14.5%

Q: With `CCOc1ccc(NC(=O)CS(=O)(=O)c2cn(C)c3ccccc23)cc1` as the molecule, how does the inhibition read?
A: 7.96%

Q: Which inhibition does the source give for `CCc1ccc(NC(=O)CSc2nnc(Cn3c(=O)sc4ccccc43)n2C)cc1` here?
A: 16.7%

Q: For `Cn1c(Cn2c(=O)sc3ccccc32)nnc1SCC(=O)Nc1cccc(Cl)c1`, which inhibition is on record?
A: 11.1%

Q: How did the inhibition turn out when `CCOC(=O)N1CCc2c(sc(NC(=O)c3ccc(S(=O)(=O)N4CCCC4)cc3)c2C#N)C1` was run?
A: 0%

Q: For `CCCNC(=O)C1=C(C)C(=O)OC12CCC(C)CC2` (stereo not given), which inhibition is on record?
A: 9.55%

Q: `O=C(NCc1ccco1)C(=O)NCC1OCCN1S(=O)(=O)c1ccccc1` (stereo not given) was tested. Which inhibition did it give?
A: 7.69%

Q: Which inhibition does the source give for `Cc1cccc(-n2c(CNC(=O)c3ccccc3)nnc2SCC(=O)Nc2nccs2)c1` here?
A: 12.5%

Q: How did the inhibition turn out when `CN(C)C(=O)c1nnc(Cc2ccc(Cl)cc2)o1` was run?
A: 12.9%

Q: Which inhibition does the source give for `Cc1ccc(CNC(=O)[C@@H](NC(=O)C2CCN(C(=O)[C@@H]3CCCN3)CC2)C(C)C)cc1` here?
A: 8.17%

Q: With `Cc1cc(NS(=O)(=O)c2ccc(NC(=O)c3cnc4scc(C)n4c3=O)cc2)nc(C)n1` as the molecule, how does the inhibition read?
A: 6.2%

Q: How did the inhibition turn out when `C=C1CCCC2OC(CC3=CC4/C(C)=C/CC(C)CC(/C=C(\C)C(O)C5CC(O)C(O)C(CCC(O)/C=C/C(C)=C/CCC6=NCCC(C3)C64C)O5)OC(=O)CC3OC(C(O)C1)C(O)C3O)CC(O)C2O` (stereo not given) was run?
A: 5.17%

Q: How did the inhibition turn out when `O=C(CCC(=O)N1CCOc2ccccc21)N1CCOCC1` was run?
A: 9.62%

Q: `O=C(Cn1ncc2c1-c1ccccc1OC2)Nc1ccc(S(=O)(=O)N2CCCCC2)cc1` was tested. Which inhibition did it give?
A: 6.96%

Q: Which inhibition does the source give for `CC(=O)Nc1cccc(NS(=O)(=O)c2cn(C)c(=O)n(C)c2=O)c1` here?
A: 3.85%

Q: With `Cc1c(C)c2c(OCC(=O)N[C@@H](Cc3ccccc3)C(=O)O)cc3c(c2oc1=O)CCC(C)(C)O3` as the molecule, how does the inhibition read?
A: -1.79%

Q: How did the inhibition turn out when `Cn1c(C(=O)NCCN2CCc3ccccc3C2)cc2c(=O)n(C)c3ccccc3c21` was run?
A: 20.8%

Q: With `COc1cc2cccc(OC)c(=O)c2c(OC)c1OC` as the molecule, how does the inhibition read?
A: -1.79%

Q: How did the inhibition turn out when `Cc1[nH]c2ccccc2c1SCC(=O)N1CCCc2ccccc21` was run?
A: 1.79%

Q: `Cc1ccccc1C(=O)Nc1nnc(S(=O)(=O)N2CCCCC2)s1` was tested. Which inhibition did it give?
A: 3.67%

Q: With `COc1ccc(-c2nc(CS(=O)CC(=O)NCCC3=CCCCC3)c(C)o2)cc1` (stereo not given) as the molecule, how does the inhibition read?
A: 7.69%

Q: How did the inhibition turn out when `CSC1=NCCN1C(=O)c1ccc(S(=O)(=O)N2CCCC2)cc1` was run?
A: -1.85%

Q: How did the inhibition turn out when `COC(=O)CN1C(=O)COc2ccc(Cl)cc21` was run?
A: 16.7%

Q: For `O=c1cc(-c2ccc(O)cc2)oc2c(-c3c(O)cc(O)c4c(=O)cc(-c5ccc(O)cc5)oc34)c(O)cc(O)c12`, which inhibition is on record?
A: 3.51%

Q: For `Cn1c(=O)c2c(SC3CCCC3)nc(C3CC3)nc2n(C)c1=O`, which inhibition is on record?
A: 9.74%

Q: With `Cc1ccc2c(c1)N(C(=O)CCC(=O)NCCCN1CCN(C)CC1)CCO2` as the molecule, how does the inhibition read?
A: 5.23%

Q: With `O=C(COC(=O)C1CC(=O)N(C2CCCCC2)C1)c1ccc(F)cc1` (stereo not given) as the molecule, how does the inhibition read?
A: 15%

Q: Which inhibition does the source give for `O=c1c2nnn(-c3ccccc3)c2ncn1C/C=C/c1ccccc1` here?
A: 6.96%

Q: Which inhibition does the source give for `O=C(NCCN1CCCC1)c1ccc2c(c1)N(Cc1ccc(F)cc1)C(=O)c1ccccc1S2=O` (stereo not given) here?
A: 0.909%

Q: How did the inhibition turn out when `CC1(C)Cc2c(C#N)c(NC3CCCCC3)nc(-c3ccco3)c2CO1` was run?
A: 3.64%

Q: For `CCCCOC(=O)c1cc(=O)[nH]c(=O)[nH]1`, which inhibition is on record?
A: 5.12%

Q: `Cc1cc(C)n2c(SCC(=O)Nc3ccccc3)nnc2n1` was tested. Which inhibition did it give?
A: -12.9%

Q: Which inhibition does the source give for `Cn1cc(S(=O)(=O)N2CCc3ccccc32)cc1C(=O)NC1CCCCC1` here?
A: 10.2%

Q: Which inhibition does the source give for `Cc1ccc(C)c(N2CCN(C(=O)c3ccc4c(=O)n5c(nc4c3)CCCCC5)CC2)c1` here?
A: -12.9%

Q: With `COc1cc(-c2cc(=O)c3c(O)c(OC)c(OC)c(OC)c3o2)cc(OC)c1OC` as the molecule, how does the inhibition read?
A: 3.45%

Q: Which inhibition does the source give for `COc1ccccc1NS(=O)(=O)c1cc2c(cc1C)NC(=O)CO2` here?
A: 9.62%

Q: For `COc1ccccc1CNC(=O)[C@H](Cc1c[nH]c2ccccc12)NC(=O)[C@@H]1Cc2ccccc2CN1`, which inhibition is on record?
A: 3.6%

Q: `COC(=O)C1(Cc2ccc(O)c(CC3OC3(C)C)c2)OC(=O)C(O)=C1c1ccc(O)cc1` (stereo not given) was tested. Which inhibition did it give?
A: 6.79%

Q: With `O=C(CCC(=O)N1CCOc2ccccc21)Nc1ccccc1Br` as the molecule, how does the inhibition read?
A: 6.78%

Q: For `O=C(CN1CCOc2ccccc21)NC1CCCCCCC1`, which inhibition is on record?
A: 25%

Q: With `COc1ccc(CN2CCN(C(=O)Cn3ncn4cccc4c3=O)CC2)c(OC)c1OC` as the molecule, how does the inhibition read?
A: 2.17%

Q: How did the inhibition turn out when `O=C(Nc1ccccc1)N1CCC(n2c(=O)[nH]c3ccccc32)CC1` was run?
A: 11.9%

Q: `COc1ccc(NC(=O)NCCCN2CCN(c3cc(C)ccc3C)CC2)cc1` was tested. Which inhibition did it give?
A: 3.64%

Q: For `CCCn1c(CN2CCCCC2C)nc2c1c(=O)n(C)c(=O)n2C` (stereo not given), which inhibition is on record?
A: 3.57%

Q: For `COc1ccc(-n2c(Cc3cccn3C)nnc2SCC(=O)Nc2ccccc2OC)cc1`, which inhibition is on record?
A: 5%

Q: `O=C(O)C(c1ccccc1)c1ccccc1` was tested. Which inhibition did it give?
A: 8.45%

Q: `Cc1ccc(NC(=S)NCc2ccc3[nH]c4c(c3c2)CCCC4)cc1` was tested. Which inhibition did it give?
A: 4.39%

Q: `Cc1cccc(NC(=O)CSc2nc3ccccc3nc2N2CC(C)OC(C)C2)c1` (stereo not given) was tested. Which inhibition did it give?
A: 3.85%

Q: `CC(C)OC(=O)c1nnc(Cc2ccc(Cl)cc2)o1` was tested. Which inhibition did it give?
A: 20%

Q: `Cn1cccc1Cc1nnc(SCC(=O)Nc2ccccc2F)n1-c1ccc(F)cc1` was tested. Which inhibition did it give?
A: 8.33%

Q: `CCOCCn1c(SCc2ccc(F)cc2)nc2c1c(=O)[nH]c(=O)n2C` was tested. Which inhibition did it give?
A: -3.67%

Q: For `O=C(Cn1cnc2c(nnn2Cc2ccccc2)c1=O)NCc1ccco1`, which inhibition is on record?
A: 2.73%

Q: How did the inhibition turn out when `Cc1c(C(=O)NNc2cc(=O)n(C)c(=O)n2C)cccc1[N+](=O)[O-]` was run?
A: 1.72%

Q: How did the inhibition turn out when `O=C(Cc1cc(=O)[nH]c(=O)[nH]1)NCCN1CCOCC1` was run?
A: 9.62%

Q: `CCc1ccccc1NC(=O)c1cc(S(=O)(=O)N2CCc3ccccc32)cn1C` was tested. Which inhibition did it give?
A: 5.06%

Q: For `COc1cccc(CNC(=O)COc2cc3c(c4oc(=O)cc(C)c24)CCC(C)(C)O3)c1`, which inhibition is on record?
A: -8.44%

Q: Which inhibition does the source give for `Cc1ccc(S(=O)(=O)Nc2ccccc2C(=O)Nc2sccc2C(=O)NN(C)C)cc1` here?
A: 7.69%

Q: With `COc1ccccc1NC(=O)NCCCN1CCN(c2cccc(Cl)c2)CC1` as the molecule, how does the inhibition read?
A: -5.49%

Q: For `CC(C)(C)C(=O)NCCc1nc2ccccc2n1CC(=O)c1ccc(Cl)cc1`, which inhibition is on record?
A: 0%

Q: Which inhibition does the source give for `Cc1oc(-c2ccc(Cl)cc2)nc1CS(=O)CC(=O)NCc1cccs1` (stereo not given) here?
A: 5.23%

Q: How did the inhibition turn out when `COc1ccc(Cc2nc(-c3ccc(Br)o3)no2)cc1OC` was run?
A: 33.3%

Q: For `CCOC(=O)N1CCN(c2cc(=O)n(-c3ccc(Br)cc3)c(=O)[nH]2)CC1`, which inhibition is on record?
A: 6.78%

Q: For `CC(CCc1ccccc1)NC(=O)C1CCN(C(=O)c2sccc2-n2cccc2)CC1` (stereo not given), which inhibition is on record?
A: 3.57%

Q: `COCCNC(=O)CS(=O)Cc1nc(-c2ccc(Cl)cc2)oc1C` (stereo not given) was tested. Which inhibition did it give?
A: -2.73%

Q: Which inhibition does the source give for `Cc1csc2ncc(C(=O)NC(C)c3ccccc3)c(=O)n12` (stereo not given) here?
A: 7.24%

Q: With `CC1CCN(Cc2ccc(NC(=O)C3CCN(c4nnc(-n5cccc5)s4)CC3)cc2)CC1` as the molecule, how does the inhibition read?
A: 1.99%

Q: Which inhibition does the source give for `Cc1ccc(S(=O)(=O)Nc2ccc(O)c3ncccc23)cc1` here?
A: 64.4% (active)

Q: With `Nc1nc2n(n1)C(c1cccc(Br)c1)CC(c1ccc(F)cc1)N2` (stereo not given) as the molecule, how does the inhibition read?
A: 23.4%
